The source made the active and inactive calls. The calls were made as follows: active = hit-call score of the fitted dose curve at least 0.9, where 1 is the maximum; inactive = score below 0.9.
read-out: flavin-containing dimethylaniline monooxygenases 3 (FMO3), FMO3 (gene 2328); test: LTEA_HepaRG_FMO3: Life Technologies and Expression Analysis (LTEA) Assay for flavin-containing dimethylaniline monooxygenases 3 (FMO3) using HepaRG (AID 2283453); settings: mRNA level, 48 h; actives raise or lower the signal;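 as to AC50: differentiated human HepaRG liver cells in serum-free induction medium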
Procedure, shortened: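 Differentiated HepaRG cells in serum-free induction medium, exposed 48 h in duplicate to 8 half-log concentrations up to 100 uM in 0.5% DMSO. FMO3 mRNA by qRT-PCR, normalized to ACTB, GAPDH, POLR2A; bidirectional fit vs DMSO.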

Row | SMILES | outcome | AC50
1 | Cc1occc(=O)c1O | inactive | –
2 | CC(=O)OC1CC(C)OC(C)O1 (stereo unspecified) | inactive | –
3 | CC(C)NCC(O)c1ccc(O)c(O)c1 (stereo unspecified) | – | 0.451 µM (active)
4 | CC(COCC(C)OC(=O)c1ccccc1)OC(=O)c1ccccc1 (stereo unspecified) | inactive | –
5 | NC1CCCCC1 | inactive | –
6 | CC(N)=O | inactive | –
7 | COC(=O)[C@H]1[C@H]2C[C@@H]3c4[nH]c5cc(OC)ccc5c4CCN3C[C@H]2C[C@@H](OC(=O)c2cc(OC)c(OC)c(OC)c2)[C@@H]1OC | – | 30.5 µM (active)
8 | O=NO | inactive | –
9 | O=C(NS(=O)(=O)/C=C/c1cccs1)c1ccc(F)cc1Br | inactive | –
10 | CN(C)CCCN(C)CCCN(C)C | inactive | –
11 | CC(=O)O | inactive | –
12 | CCCCC(CC)COC(=O)CCCCCCCC(=O)OCC(CC)CCCC (stereo unspecified) | inactive | –
13 | NC=O | inactive | –
14 | O=C(O)c1[nH]n(-c2ccc(S(=O)(=O)O)cc2)c(=O)c1N=Nc1ccc(S(=O)(=O)O)cc1 | inactive | –

read-out: Cytochrome P450 (CYP1A1), CYP1A1 (gene 1543); test: LTEA_HepaRG_CYP1A1: Life Technologies and Expression Analysis (LTEA) Assay for Cytochrome P450 (CYP1A1) using HepaRG (AID 2283454); settings: mRNA level, 48 h; actives raise or lower the signal
Procedure, shortened: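 CYP1A1 transcript levels measured by Fluidigm qRT-PCR against three housekeeping genes, 48 h after chemical dosing of human HepaRG cells (highest concentration 100 uM, half-log steps, 0.5% DMSO vehicle). Gain or loss of signal fitted relative to DMSO.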

Row | SMILES | AC50 | outcome
15 | CC(=O)OC1CC(C)OC(C)O1 (stereo unspecified) | 50 µM (active) | –
16 | CCCC[C@H]1CN(CC2CCOCC2)C(=O)OC12CCN(C1(C)CCN(C(=O)c3c(C)ncnc3C)CC1)CC2 | – | inactive
17 | O=C(N[C@@H](c1ccccc1)[C@@H]1CCCCN1)c1cccc(C(F)(F)F)c1Cl | – | inactive
18 | CC(C)NCC(O)c1ccc(O)c(O)c1 (stereo unspecified) | 0.147 µM (active) | –
19 | C#CC(O)C(CC)CCCC (stereo unspecified) | 73.1 µM (active) | –
20 | CC(COCC(C)OC(=O)c1ccccc1)OC(=O)c1ccccc1 (stereo unspecified) | 87.6 µM (active) | –
21 | NC1CCCCC1 | – | inactive
22 | O=C(O)CC(O)(CC(=O)O)C(=O)O | 50 µM (active) | –
23 | COC(=O)CCC(=O)OC | 50 µM (active) | –
24 | CC(N)=O | – | inactive
25 | O=C(O)c1cccnc1 | – | inactive
26 | CCCC(=O)O | – | inactive
27 | CCc1cc(C2=C(C(=O)O)N(c3ccccc3C(F)(F)F)S(=O)(=O)c3ccccc32)cc2c1OCO2 | 50 µM (active) | –
28 | O=NO | – | inactive
29 | CCOCCOCCO | – | inactive
30 | OCC(CO)n1cnc(-c2ccc(F)cc2)c1-c1ccnc(Oc2ccccc2)n1 | 50 µM (active) | –
31 | O=C(NS(=O)(=O)/C=C/c1cccs1)c1ccc(F)cc1Br | 50 µM (active) | –
32 | CC(C)(C)c1ccccc1 | 50 µM (active) | –
33 | Cc1ccc(-c2cc(C(F)(F)F)nn2-c2ccc(S(N)(=O)=O)cc2)cc1 | 12.5 µM (active) | –
34 | CN(C)CCCN1c2ccccc2Sc2ccc(Cl)cc21 | 27.1 µM (active) | –
35 | O=C1O[C@H]([C@H](O)CO)C(O)=C1O | 64.4 µM (active) | –
36 | CN(C)CCCN(C)CCCN(C)C | – | inactive
37 | CO[C@@H]1COCC[C@@H]1N[C@@H]1CC[C@@](C(=O)N2CCc3ncc(C(F)(F)F)cc3C2)(C(C)C)C1 | – | inactive
38 | CC(=O)O | 72.2 µM (active) | –
39 | CCCCC(CC)COC(=O)CCCCCCCC(=O)OCC(CC)CCCC (stereo unspecified) | 50 µM (active) | –
40 | NC=O | – | inactive
41 | O=C(O)c1[nH]n(-c2ccc(S(=O)(=O)O)cc2)c(=O)c1N=Nc1ccc(S(=O)(=O)O)cc1 | 33 µM (active) | –

read-out: CFLAR gene, CFLAR (gene 8837); test: LTEA_HepaRG_CFLAR: Life Technologies and Expression Analysis (LTEA) Assay for CFLAR gene using HepaRG (AID 2283455); settings: mRNA level, 48 h; actives raise or lower the signal
Procedure, shortened: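 HepaRG cells were plated for 48 h, switched to serum-free induction medium, then exposed in duplicate for 48 h to 8 concentrations (top 100 uM, half-log steps, 0.5% DMSO). CFLAR mRNA was measured by qRT-PCR, normalized to ACTB, GAPDH and POLR2A.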

Row | SMILES | outcome | AC50
42 | Cc1occc(=O)c1O | inactive | –
43 | CC(=O)OC1CC(C)OC(C)O1 (stereo unspecified) | inactive | –
44 | CCCC[C@H]1CN(CC2CCOCC2)C(=O)OC12CCN(C1(C)CCN(C(=O)c3c(C)ncnc3C)CC1)CC2 | inactive | –
45 | O=C(N[C@@H](c1ccccc1)[C@@H]1CCCCN1)c1cccc(C(F)(F)F)c1Cl | – | 77.2 µM (active)
46 | CC(C)NCC(O)c1ccc(O)c(O)c1 (stereo unspecified) | – | 0.238 µM (active)
47 | C#CC(O)C(CC)CCCC (stereo unspecified) | inactive | –
48 | CC(COCC(C)OC(=O)c1ccccc1)OC(=O)c1ccccc1 (stereo unspecified) | inactive | –
49 | NC1CCCCC1 | inactive | –
50 | O=C(O)CC(O)(CC(=O)O)C(=O)O | inactive | –
51 | COC(=O)CCC(=O)OC | inactive | –
52 | CC(N)=O | inactive | –
53 | O=C(O)c1cccnc1 | inactive | –
54 | CCCC(=O)O | inactive | –
55 | CCc1cc(C2=C(C(=O)O)N(c3ccccc3C(F)(F)F)S(=O)(=O)c3ccccc32)cc2c1OCO2 | inactive | –
56 | COC(=O)[C@H]1[C@H]2C[C@@H]3c4[nH]c5cc(OC)ccc5c4CCN3C[C@H]2C[C@@H](OC(=O)c2cc(OC)c(OC)c(OC)c2)[C@@H]1OC | inactive | –
57 | O=NO | inactive | –
58 | CCOCCOCCO | inactive | –
59 | CS(=O)(=O)c1ccc([C@@H](C[C@H]2CCC(=O)C2)C(=O)Nc2cnccn2)cc1Cl | – | 0.753 µM (active)
60 | OCC(CO)n1cnc(-c2ccc(F)cc2)c1-c1ccnc(Oc2ccccc2)n1 | inactive | –
61 | O=C(NS(=O)(=O)/C=C/c1cccs1)c1ccc(F)cc1Br | inactive | –
62 | CC(C)(C)c1ccccc1 | inactive | –
63 | Cc1ccc(-c2cc(C(F)(F)F)nn2-c2ccc(S(N)(=O)=O)cc2)cc1 | – | 78.3 µM (active)
64 | CN(C)CCCN1c2ccccc2Sc2ccc(Cl)cc21 | – | 71.3 µM (active)
65 | O=C1O[C@H]([C@H](O)CO)C(O)=C1O | inactive | –
66 | CN(C)CCCN(C)CCCN(C)C | inactive | –
67 | CO[C@@H]1COCC[C@@H]1N[C@@H]1CC[C@@](C(=O)N2CCc3ncc(C(F)(F)F)cc3C2)(C(C)C)C1 | inactive | –
68 | CC(=O)O | inactive | –
69 | CCCCC(CC)COC(=O)CCCCCCCC(=O)OCC(CC)CCCC (stereo unspecified) | inactive | –
70 | NC=O | inactive | –
71 | O=C(O)c1[nH]n(-c2ccc(S(=O)(=O)O)cc2)c(=O)c1N=Nc1ccc(S(=O)(=O)O)cc1 | inactive | –
